Bioassay records from PubChem BioAssay.
PABP1 MLLE inh – inhibitors of microRNA-mediated deadenylation, human PABP1 MLLE binding; P11940; GST-MLLE / FITC-PAM2 fluorescence polarization; inhibition, % at 20 µM; 360,000 tested, 0.36% active; AID 588489; in the data active = inhibition above about 35%, passing the limit was not always enough
eIF4H inh – inhibitors of RNA binding by human eIF4H; eIF4H fluorescence polarization binding assay; 290,000 tested, 0.94% active; Q15056; inhibition, % at 35 µM;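 note: calls also rest on retests at 20 µM and on dose response follow-up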
eIF4E 4G PPI – inhibitors of eIF4E and eIF4G interaction in translation initiation | inhibition, % at 21.7 µM | TR-FRET eIF4E-eIF4GI(517-606) binding, 2 h | 220,000 tested, 0.37% active;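 active = inhibition above about 30%, limit read from the data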
PERK inhibitor – human PERK inhibition, primary cell-based screen; inhibition, % at 5.6 µM; Q9NZJ5; 220,000 tested, 0.17% active; CHO PERK-DD fusion, SEAP luminescence translation reporter; AID 1416;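 active = inhibition above the mean inhibition of all tested compounds plus 3 SD, set separately per screening campaign, cut at about 2.9% in these data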;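 note: PERK kinase domain activated by AP20187 dimerizer at 100 nM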
PABP polyA inh – PABP-poly(A) binding inhibition; P11940; PABP-poly(A) RNA binding, fluorescence polarization; calls only at 35 µM; 290,000 tested, 1% active;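 note: calls also rest on retests at 20 µM and on dose response follow-up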
A number is an active result; - = inactive; ? = inconclusive; . = no result given; + = active, no number; [ ] = another dose, or the depositor's remark. Compounds with a hit are over-represented: about 1.6% of the library has one in this group of screens. Unless noted, the rule behind the calls is not given here.

SMILES	PABP1 MLLE inh	eIF4H inh	eIF4E 4G PPI	PERK inhibitor	PABP polyA inh
CCOC(=O)c1c(NC(=S)NC)sc2c1CC(C)(C)SC2	-	52	-	-	-
CCOc1ccc(S(=O)(=O)NC2CCCCCC2)cc1	-	-	-	-	-
Cc1cc2cc(CNC(=S)Nc3ccc(OC(F)(F)F)cc3)ccc2n1C	46	-	-	-	-
CC(=O)Nc1ccc(S(=O)(=O)NCCSc2ccccn2)cc1	-	60	47[fluorescence artefact?]	-	+
COc1ccc(O)c(/C=N/NC(=S)Nc2cccc(S(=O)(=O)N(C)C)c2)c1	-	-	-	-	-
C/C(=N\Nc1ccc(C(F)(F)F)cn1)c1ccncc1	-	+	-	-	+
Cc1ccc(O)c(C=Nc2cc(C)ccc2O)c1	-	-	-	-	-
COc1cc(C(=O)NCCN2CCN(C(=O)c3cc(OC)c(OC)c(OC)c3)CC2)cc(OC)c1OC	-	-	.	.	-
CCCn1c(/C=C/c2ccccc2)nc2ccccc21	-	-	-	-	-
Cc1[nH]n(C(N)=S)c(=O)c1N=Nc1ccc(S(=O)(=O)N2CCCC2)cc1	42	-	-	-	-
Cc1cc(C)cc(N=Cc2[nH]c3ccc(Br)c(Cl)c3c2O)c1	-	?	-	-	+
Cc1ccn2cc(-c3ccc(NC(=O)c4ccco4)cc3)nc2c1	-	-	-	-	-
Cc1ccnc(NC(=O)c2ccc(OCc3c(C)noc3C)cc2)c1	-	.	.	.	.
Cc1ccccc1NC(=O)CSc1ccsc1[N+](=O)[O-]	-	?	-	-	+
CCOC(=O)c1ccc(N2C(=O)C3C(/C=C/c4ccccc4)OC4(C(=O)c5ccccc5C4=O)C3C2=O)cc1 (centres undefined)	-	-	-	-	+
COC(=O)c1ccccc1CSc1nsc(/C=C/N(C)C)c1C#N	-	-	.	.	+
CC(C)(C)c1ccc(/C([O-])=C(/C(=S)NCc2ccco2)[n+]2ccccc2)cc1	.	31.8	-	-	+
COc1ccc(/C=C2\SC(=S)N(CCCC(=O)Nc3ccccc3C(=O)O)C2=O)cc1OC	-	-	.	.	+
CCc1c(O)nc(SCC(=O)Nc2ccccc2OC)n(-c2ccccc2C)c1=O	46	.	.	.	.
CC1(C)Cc2c(sc(NC(=O)c3ccco3)c2C#N)C(C)(C)N1	.	61	.	.	+
Oc1ccccc1N1CCN(CC(O)COCc2ccccc2Cl)CC1 (centres undefined)	-	-	-	-	-
CC(C)CC(=O)Nc1cccc(C(C)O)c1 (centres undefined)	.	+	-	-	+
COc1ccc2c(c1)CC/C(=C\Nc1ccc3c(c1)OCO3)C2=O	-	66	-	-	+
CC(=O)N1/C(=C/c2ccc(N(C)C)cc2)C(=O)c2ccccc21	-	-	-	-	-
O=C(O)COCC(=O)Nc1ccc(OCCc2ccccc2)cc1	-	-	.	.	-
SMILES	PABP1 MLLE inh	eIF4H inh	eIF4E 4G PPI	PERK inhibitor	PABP polyA inh
COc1ccc(C(=O)N2CCCC(c3cc(C(=O)NCc4ccccc4)no3)C2)cc1 (centres undefined)	-	.	.	.	.
O=C(NCc1ccc2c(c1)OCO2)c1ccc2c(c1)OCCO2	-	-	69	-	-
Cc1cc(C)c(-c2csc(NC(=O)COC(=O)c3ccc4c(c3)OCO4)n2)c(C)c1	-	-	-	-	-
CC(C)CN(C(=O)COC(=O)CNC(=O)c1ccccc1F)C1CCS(=O)(=O)C1 (centres undefined)	-	-	-	-	+
O=C1CC(c2ccco2)CC(O)=C1C=NCCN1CCNCC1 (centres undefined)	-	95	-	-	+
O=C1CCCC(O)=C1N=Nc1ccc2c(c1)OCO2	-	-	-	-	-
CCOC(=O)c1c(NC(=O)c2cc(-c3ccc(O)cc3)on2)sc(C(C)=O)c1C	-	-	31.4	-	-
O=C1CC(Sc2ncccn2)C(=O)N1c1ccccc1 (centres undefined)	-	-	-	-	-
Nc1ccc(-c2nc3ccccc3s2)cn1	-	-	.	.	-
Cc1ccc(C)c(Cn2c3ccccc3c3cnn(CC(=O)NCCCN4CCCCC4)c(=O)c32)c1	-	-	.	.	-
Cc1cccc(C)c1Nc1n[nH]c(=S)s1	-	.	.	.	.
Cc1nnc(NC(=O)CCn2cnc3ccccc3c2=O)s1	-	-	-	-	-
N#Cc1cc2c([nH]c1=S)CCCCCC2	38	-	-	-	-
O=C(CCSc1ccccc1)NC1CCCCCC1	-	-	-	-	+
CC1(c2ccccc2)NC(=O)N(CC(=O)N2CCN(S(=O)(=O)c3cccs3)CC2)C1=O (centres undefined)	-	.	.	.	.
CCc1nnc(NC(=O)Cn2nc(-c3ccc(OC)c(OC)c3)ccc2=O)s1	-	-	-	-	-
CCN(CC)c1ccc(C2Nc3cccc4cccc(c34)N2)c(O)c1	-	-	.	-	-
Cc1ccn2cc(CC(=O)O)nc2c1	-	?	-	-	+
CCOc1cccc(N2C(=O)CC(NNC(=O)c3ccc(Br)o3)C2=O)c1 (centres undefined)	-	-	-	-	-
CC(=O)Nc1ccc(SCCN2CC[C@@H](C(C)(C)C)CCC2=O)cc1	41.0	.	.	.	.
CCN(C(=O)COC(=O)CNC(=O)c1ccc(C)s1)c1ccccc1	-	-	-	-	-
O=C1NC(c2ccccc2Br)=N/C1=C\c1ccco1	-	57.1	-	-	+
CN(C(=O)COC(=O)c1ccc2c(c1)NC(=O)CS2)C1CCS(=O)(=O)C1 (centres undefined)	-	-	-	-	-
Nc1ccc(S(=O)(=O)N2CCCc3ccccc32)cc1	-	-	62.4	-	-
CCN(CC)C(=O)c1[nH]cnc1C(=O)NCc1ccc(CNC(=O)OC(C)(C)C)cc1	-	.	.	.	.
SMILES	PABP1 MLLE inh	eIF4H inh	eIF4E 4G PPI	PERK inhibitor	PABP polyA inh
CC(=O)Nc1ccc(-c2ccnc3c2CC(C(=O)Nc2cccnc2)O3)cc1 (centres undefined)	-	.	.	.	.
C=CCN1C(=O)/C(=C\c2ccc(Cl)cc2)N=C1SCC(=O)NC1CCCCC1	40.3	-	-	-	-
CC(=O)Oc1ccc(C(=O)Nc2cc(C)on2)cc1	-	-	.	.	-
O=S(=O)(Nc1ccc(N2CCOCC2)cc1)c1c(F)cc(F)cc1Br	-	-	.	.	-
Cn1nnc(NC(=S)NC(=O)c2cccc3c(Br)cccc23)n1	40	-	.	.	-
COCc1cc(Sc2ccc(OC)cc2)nc(-c2ccccc2)n1	-	+	-	-	-
O=C(CC(SCCO)c1ccc2c(c1)OCO2)c1cccs1 (centres undefined)	43.4	-	-	-	-
CN1CCN(CCCNC(=O)c2ccc(/C=C3\Sc4ccccc4N(Cc4ccccc4F)C3=O)cc2)CC1	-	-	31	-	-
Nc1c(/C=C2/C=CC(=O)C(O)=C2)c(=O)nc2sc(CC(=O)N3CCOCC3)nn12	-	.	.	.	.
Cc1ccnc(SC2CC(=O)N(c3ccc(C(C)C)cc3)C2=O)n1 (centres undefined)	-	-	.	.	-
O=C(O)CSc1nnc2c(n1)[nH]c1ccccc12	-	-	-	-	-
COc1ccc(N=C2NN=C(c3c(C)[nH]c4ccccc34)CS2)cc1	-	-	-	-	-
